Measurements published in PMC7826789 (International Journal of Molecular Sciences, 2021).

test system: CAMK1; settings: Compound Concentration (nM):1000
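Also: KINOMEscan scanMAX binding as percent activity remaining versus control; lower means stronger binding.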

| SMILES | Percent Control |
| --- | --- |
| COc1ccccc1-c1cc(/C=C2\C(=O)Nc3ncc(Br)cc32)cc(Br)c1O [GW442130X] | 100% |
| CN1CCN(C(=O)c2ccc(NC(=O)Nc3ccc(N(C)c4ccnc(Nc5ccc(CS(C)(=O)=O)cc5)n4)cc3)cc2)CC1.Cl [GW830263A] | 100% |
| Cc1cc(O)cc(C)c1/C=C/c1cncc(C(N)=O)c1 [GW435821X] | 91% |

test system: CAMK2A; settings: Compound Concentration (nM):1000

| SMILES | Percent Control |
| --- | --- |
| O=C(Nc1n[nH]c2nc(-c3ccc(O)cc3)c(Br)cc12)C1CC1 [SB-725317] | 93% |
| COc1cccc(-c2c[nH]c3c(N/N=C/c4ccncc4)ncnc23)c1 [GW814408X] | 77% |
| Cl.O=C(O[C@H]1CN[C@H](C#Cc2cc3ncnc(Nc4ccc5c(cnn5Cc5ccccc5)c4)c3s2)C1)N1CCOCC1 [GSK200398A] | 94% |
| CCS(=O)(=O)c1ccc(OC)c(Nc2ncc(-c3cccc(OC)c3)o2)c1 [GW580509X] | 71% |
| COc1ccc2cc(-c3c(-c4ccncc4)nc(-c4ccc(S(C)(=O)=O)cc4C)n3C)ccc2c1 [SB-633825] | 87% |
| COc1ccc(COc2ccc(Cc3cnc(N)nc3N)cc2OC)cc1 [GW632580X] | 90% |
| C[C@@H](Oc1cc(-n2cnc3ccc(OC4CCN(C)CC4)cc32)sc1C(N)=O)c1ccccc1Cl [GSK579289A] | 74% |
| CCS(=O)(=O)c1ccc(OC)c(Nc2ncc(-c3cccc(F)c3)o2)c1 [GW621970X] | 85% |
| COc1cc(N2CCN(C(C)C)CC2)ccc1Nc1nc(Nc2ccc(F)cc2C(=O)NC[C@@H](O)CO)c2cc[nH]c2n1 [GSK1392956A] | 69% |
| COc1cc2ncn(-c3cc(O[C@H](C)c4ccccc4Cl)c(C(N)=O)s3)c2cc1OC [GSK237701A] | 89% |
| Cl.O=C(Nc1ccc(Oc2ccc3[nH]c(NC(=O)c4ccccc4)nc3c2)cc1)Nc1cc(C(F)(F)F)ccc1F [GW709042A] | 100% |
| COc1cc(C)c(N(C)C(=O)CN(C)C)cc1Nc1nc(Nc2cccc(F)c2C(N)=O)c2cc[nH]c2n1 [GSK2219385] | 89% |
| CCc1ccc(Oc2nccc(-c3c(-c4ccc(F)cc4)ncn3C3CCNCC3)n2)cc1 [SB-242719] | 67% |
| CC1=C(C(=O)Nc2ccc3[nH]ncc3c2)C(c2ccc3ccccc3c2)CC(=O)N1 (stereo not drawn) [GSK270822A] | 87% |
| Nc1ncnc2occ(-c3ccc(NC(=O)Nc4cc(C(F)(F)F)ccc4F)cc3)c12 [GW770249X] | 100% |
| O=C1Nc2ccc(C(=O)c3ccco3)cc2C1=Cc1cc(Cl)c(O)c(Cl)c1 [GW406108X] | 25% |
| COc1ccc2[nH]c3c4[nH]c5ccc(OC)cc5c4c4c(c3c2c1)C(=O)NC4=O [GW296115X] | 70% |
| CN(C)CCNC(=O)Nc1ccc(N(C)c2ccnc(Nc3ccc(CS(C)(=O)=O)cc3)n2)cc1.Cl [GW830900A] | 92% |
| Cl.c1ccc(Cc2nc3ccc(Nc4ncnc5ccccc45)cc3[nH]2)cc1 [GR269666A] | 93% |
| COc1ccc2c(-c3ccnc(Nc4cccc(OC(F)(F)F)c4)n3)cnn2n1 [GW810372X] | 100% |
| COc1cccc(-n2ncc3c(N/N=C/c4ccncc4)ncnc32)c1 [GW784752X] | 89% |
| COc1cc(/C=N/Nc2ncnc3[nH]ncc23)ccc1O [GW578748X] | 80% |
| NS(=O)(=O)c1ccc(N/N=C2\C(=O)Nc3ccc(C(=O)NCCc4c[nH]cn4)cc32)cc1 [GW300660X] | 100% |
| NS(=O)(=O)c1ccc(N/N=C2\C(=O)Nc3ccc(-c4cnco4)cc32)cc1 [GW276655] | 56% |
| NS(=O)(=O)c1ccc(Nc2ncc(-c3ccccc3)o2)cc1 [GW572399X] | 94% |
| C/C(Nc1ccc(S(N)(=O)=O)cc1)=C1/C(=O)Nc2ccccc21 [GW335962X] | 79% |
| Cl.O=S1CCN(Cc2ccc(-c3ccc4ncnc(Nc5ccc(OCc6ccccc6)c(F)c5)c4c3)o2)CC1 [GW576924A] | 100% |
| CN(C)c1cc2c(Nc3ccc4c(cnn4Cc4ccccc4)c3)ncnc2cn1 [GW282974X] | 74% |
| CCn1c(-c2nonc2N)nc2c(C#CC(C)(C)O)nc(OCCNC)cc21.Cl [GSK949675] | 100% |
| CC(C)COC(=O)c1ccc2c(c1)/C(=C/Nc1ccc(S(N)(=O)=O)cc1)C(=O)N2 [GW416981X] | 29% |
